Experimental data taken from PubChem BioAssay (NCATS).
“And” between values parts separate entries of the source, which are not always exact repeats. Equal entries are not always repeated. Inconclusive results are not listed. Entries that show only a call come without a potency. The source holds several records for some structures; these can differ, active in one and inactive in another. The source made the active and inactive calls. Calls follow the shape of the dose curve; as a rule, active = well fitted curve in the direction sought with a large enough effect; inconclusive = small, poorly fitted or top-dose-only effect, or another doubt; inactive = no such curve, though single readings can be large; an effect the other way counts as inactive or inconclusive. *1 amine or outer side, *2 acyl side, *3 side chain or, on linkers, in order; H or OH if unused. Where a SMILES comes first, the peptide text is derived from it. Bridges are numbered along the chain shown (N, C = ends). [ ]: non-standard residue; d: D form. The star is where a group is joined. ξ: configuration not given here. ξhTyr(3S-OH,4S-OH,3'-OSO3H) = NC(C(=O)O)[C@H](O)[C@@H](O)c1ccc(O)c(OS(=O)(=O)O)c1; Orn(4R-OH,5R-OH) = O=C([C@H](C[C@@H](O)[C@@H](O)N[*:3])N[*:1])[*:2]; X2 = CCCCCOc1ccc(-c2cc(-c3ccc(C(=O)*)cc3)no2)cc1; X3 = C[C@H]1CN([*:1])C(C(=O)[*:2])[C@H]1O; ξGln(3R-OH) = NC(=O)C[C@@H](O)C(N)C(=O)O; ξPro(4R-OH) = O=C(O)C1C[C@@H](O)CN1; ξThr(3R) = C[C@@H](O)C(N)C(=O)O

Tests used:
[1] = molecular target: Glutathione peroxidase 1 (Homo sapiens) (UniProt P07203); assay: Primary qHTS Assay for Inhibitors of Recombinant Selenoprotein Glutathione Peroxidase 1 (GPX1) (AID 1845191); also: nearly all actives have a fitted effect of over 65% in size
Chain of Glutathione peroxidase 1 (Homo sapiens) (P07203 whole entry, looked up): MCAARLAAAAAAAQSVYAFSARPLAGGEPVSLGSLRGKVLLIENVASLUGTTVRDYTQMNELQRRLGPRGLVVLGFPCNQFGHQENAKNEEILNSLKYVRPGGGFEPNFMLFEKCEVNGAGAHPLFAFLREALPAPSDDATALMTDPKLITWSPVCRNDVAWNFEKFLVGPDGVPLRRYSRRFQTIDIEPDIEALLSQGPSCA
In short: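 GR-coupled readout: NADPH consumption tracked by fluorescence, ex 340/em 450 nm, at t=0 and after 15 min at RT. Final mix 10 nM GPX1, 1 mM GSH, 0.5 mM CHP, 0.5 mM NADPH, 100 nM GR, 0.01% BSA, following 30 min enzyme–compound preincubation.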

[2] = molecular target: Phospholipid hydroperoxide glutathione peroxidase GPX4 (Homo sapiens) (UniProt P36969); assay: Primary qHTS Assay for Inhibitors of Recombinant Selenoprotein Glutathione Peroxidase 4 (GPX4) (AID 1845192); also: nearly all actives have a fitted effect of over 65% in size; also: potency is read from the fitted curve at half-maximal effect; as to activity change, negative = inhibition: series mostly up to about 50 µM
Chain of Phospholipid hydroperoxide glutathione peroxidase GPX4 (Homo sapiens) (P36969 whole entry, looked up): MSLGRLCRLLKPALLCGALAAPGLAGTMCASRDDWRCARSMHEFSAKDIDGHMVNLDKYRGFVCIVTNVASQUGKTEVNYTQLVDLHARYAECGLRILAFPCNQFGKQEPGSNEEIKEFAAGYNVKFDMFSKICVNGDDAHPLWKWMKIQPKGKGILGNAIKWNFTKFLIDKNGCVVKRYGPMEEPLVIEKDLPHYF
In short: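 Steps: GPX4 plus compound, 30 min RT; add GR/GSH/NADPH master mix; start with cumene hydroperoxide; read 340/450 nm fluorescence at 0 and 15 min. Finals were 200 nM GPX4, 1 mM GSH, 0.5 mM CHP, 0.5 mM NADPH, 100 nM GR.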

[3] = molecular target: Luciferin 4-monooxygenase (Photinus pyralis) (UniProt P08659); assay: Primary firefly luciferase (FLuc) qHTS assay for identification of artifact compounds. (AID 1845220); also: nearly all actives have a fitted effect of over 60% in size; also: potency is read from the fitted curve at half-maximal effect; as to activity change, negative = inhibition: series mostly up to about 54 µM
In short: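 Enzymatic FLuc inhibition assay: compounds pre-exposed to luciferin/ATP (10 uM each) for 15 min, then purified P. pyralis enzyme at 10 nM added. Read-out: luminescence at 5 min.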

[4] = Primary fluorescence-based thiol-reactive (MSTI) qHTS assay for identification of artifact compounds. (AID 1845221); also: nearly all actives have a fitted effect of over 65% in size; also: potency is read from the fitted curve at half-maximal effect
In short: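 Reactivity toward the thiol probe MSTI (4 uM) is scored by fluorescence at Ex/Em 525/598 nm after 1 h at room temperature. Acetyl-MSTI and MSTI define the activity scale.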

[5] = Primary redox qHTS assay for identification of artifact compounds. (AID 1845223)
In short: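 Redox-cycling detection via DTT (250 uM final) oxidation coupled to Amplex Red (25 uM)/HRP (250 mU/mL) in HBSS. 15 min preincubation plus 30 min after DTT, room temperature. Ex/Em 525/598 nm; 4-parameter Hill fit against DMSO and 10 uM DA3003.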

[6] = tested on: Nanoluciferase (engineered Oplophorus gracilirostris luciferase); assay: Primary Nanoluciferase (NLuc) qHTS assay for identification of artifact compounds. (AID 1845222);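 also: NLuc secreted into diluted conditioned medium of S16 cells; series mostly up to about 54 µM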
In short: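 S16 cell supernatant NLuc, 1:55; cpds qHTS; 15 min RT dark; Nano-Glo substrate 1:100, 5 min; luminescence; Hill fit of % inhibition.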

| Structure (SMILES) | Potency [1] | Potency [2] | Potency [3] | Potency [4] | Potency [5] | Potency [6] | activity change, negative = inhibition [3] | activity, negative = inhibition [6] |
| --- | --- | --- | --- | --- | --- | --- | --- | --- |
| COc1cccc(C(=O)NCCNc2nc3cc(C)cc(C)c3cc2C#N)c1 | inactive | inactive | inactive | inactive | inactive |  |  |  |
| CC1CCC2C(C)(C)C(O)C(O)CC2(C)C12Cc1c(O)cc(CO)c(C=O)c1O2 (centres undefined) | inactive | inactive | inactive | inactive | inactive |  |  |  |
| CN(C)CC(c1ccc(O)cc1)C1(O)CCCCC1 (centres undefined) | inactive | inactive | inactive | inactive | inactive |  |  |  |
| Cc1c(F)cc(C(=O)NC2CC2)cc1-c1ccc(C(=O)NCC(C)(C)C)cn1 | inactive | inactive | inactive | inactive | inactive |  |  |  |
| CCC(C)C(N)C(=O)NCCN1CCOCC1 (centres undefined) | inactive | inactive | inactive | inactive | inactive |  |  |  |
| CCC[C@H](N[C@@H](C)C(=O)N1[C@H](C(=O)O)C[C@@H]2CCCC[C@@H]21)C(=O)O | inactive | inactive | inactive | inactive | inactive |  |  |  |
| CCC/C=C/C=C/C1CC(O)C(O)C(=O)C1CO (centres undefined) | inactive | inactive | inactive |  |  | inactive |  |  |
| CN(C)C(=O)C(O)C(Cc1ccccc1)NC(=O)c1cc2cc(Cl)ccc2[nH]1 (centres undefined) | inactive | inactive | inactive | inactive | inactive | inactive |  |  |
| C=CC1(C)CC=C2C(CCC3C(C)(C(=O)O)CCCC23C)C1 (centres undefined) | inactive | inactive | inactive | inactive | inactive |  |  |  |
| C[C@@H](CC[C@@H]1[C@@]2(C)CCCC(C)(C)C2CC[C@@]1(C)O)CC(=O)O (some centres undefined) | inactive | inactive | inactive | inactive | inactive |  |  |  |
| COc1ccccc1Oc1c(NS(=O)(=O)c2ccc(C)cn2)nc(-c2ccncc2)nc1OC | inactive | inactive | inactive | inactive | inactive |  |  |  |
| C=C1CCC[C@]2(C)CC[C@@](O)(C(=C)C(=O)O)C[C@@H]12 | inactive | inactive | inactive | inactive | inactive | inactive |  |  |
| Cn1nccc1-c1ccccc1Oc1ccc(S(=O)(=O)Nc2nccs2)cc1C#N | inactive | inactive | inactive | inactive | inactive |  |  |  |
| CC(C(=O)Nc1cc(C#N)ccc1CCCC(=O)O)c1ccc(F)c2ccccc12 (centres undefined) | inactive | inactive | inactive | inactive | inactive |  |  |  |
| COc1ccc(C2(O)c3c(ccc4c3OC(C)(CCC=C(C)C)C=C4)NC(=O)C2OC)cc1 (centres undefined) | inactive | inactive | inactive | inactive | inactive |  |  |  |
| CC(C)=CCc1c(O)cc2oc3cc(C)cc(O)c3c2c1C | inactive | inactive | 12 µM (active) | 4.74 µM (active) | inactive | inactive |  |  |
| O=C(/C=C/c1ccccc1)OC[C@H]1O[C@@H](OC(=O)c2cc(O)c(O)c(O)c2)[C@H](O)[C@@H](O)[C@@H]1O | inactive | inactive | inactive | 0.327 µM (active) | inactive |  |  |  |
| COc1cnc(-c2ccc(Cn3c(CC(C)(C)C(=O)O)c(SC(C)(C)C)c4cc(OC[C@@H]5Cc6ccccc6N5C(C)=O)ccc43)cc2)nc1 | inactive | inactive | inactive | inactive | inactive |  |  |  |
| O=C(Cn1c2ccccc2c2nc3n(c(=O)c21)CCS3)N1CCCC1 | inactive | inactive | inactive | inactive | inactive |  |  |  |

| Structure (SMILES) | Potency [1] | Potency [2] | Potency [3] | Potency [4] | Potency [5] | Potency [6] | activity change, negative = inhibition [3] | activity, negative = inhibition [6] |
| --- | --- | --- | --- | --- | --- | --- | --- | --- |
| CC1(C)CCC2(C(=O)O)CCC3(C)C(=CCC4C5(C)CCC(O)C(C)(CO)C5C(O)CC43C)C2C1 (centres undefined) | inactive | inactive | inactive |  | inactive | inactive |  |  |
| Cc1nc(-c2cccnc2)sc1C(=O)Nc1ccccc1-c1cn2c(CN3CCOCC3)csc2n1 | inactive | inactive | inactive |  | inactive | inactive |  |  |
| C/C(=C\C(=O)C[C@@]12C(=O)O[C@]3(C)CC[C@H]1C[C@H]23)C(N)=O | inactive | inactive | inactive |  |  | inactive |  |  |
| CC1(C(=O)O)CC[C@]2(C(=O)OC3OC(CO)C(O)C(O)C3O)CC[C@]3(C)C(=CCC4[C@@]5(C)CC[C@H](OC6OCC(O)C(O)C6OC6OC(CO)C(O)C(O)C6O)C(C)(C)C5CC[C@]43C)C2C1 (some centres undefined) | inactive | inactive |  |  |  |  | 0.425% [at 11.6 µM] (inactive) | 1.15% [at 11.6 µM] (inactive) |
| C=C1CC2C(C)(CCC(=O)O)C(C(C)(C)O)CCC2(C)C2(C(=O)OC)C(=O)C(C)(O)C(=O)C12C (centres undefined) | inactive | inactive | inactive |  |  | inactive |  |  |
| CC1=CC2=C(C)C(=O)C(C)(O)C(O)C2CO1 (centres undefined) | inactive | inactive | inactive |  |  | inactive |  |  |
| CCCCNc1nc(N)c2[nH]c(=O)n(Cc3ccc(OCCN(C)C)nc3)c2n1 | inactive | inactive | inactive |  |  | inactive |  |  |
| CC1(CO)CC(O)C2(C)CCC3(C)C(=CCC4C5(C=O)CCC(OC6OC(C(=O)O)C(O)C(O)C6OC6OC(C(=O)O)C(O)C(O)C6O)C(C)(C)C5CCC43C)C2C1 (centres undefined) | inactive | inactive |  |  |  |  | -10.9% [at 11.6 µM] (inactive) | -13.8% [at 11.6 µM] (inactive) |
| C[C@H]1CC(=O)C2=C(C1)C(O)C(O)[C@@]1(O)[C@H]2C(=O)c2cccc(O)c2[C@@H]1O (some centres undefined) | inactive | inactive | inactive |  | inactive | inactive |  |  |
| CC1=C[C@@H]2[C@H]3[C@@H]4O[C@@](C)(CC[C@H]4O)[C@H]3CC(=O)[C@]23C(=O)N[C@@H](CC(C)C)[C@@H]3[C@@H]1C | inactive | inactive | inactive |  |  | inactive |  |  |
| N[C@@H](CC(=O)Nc1ccc(Oc2cc(F)c(F)cc2Br)cc1)C(=O)O | inactive | inactive | inactive |  | inactive | inactive |  |  |
| COc1c2c(c(C)c3c1C(=O)OC3)OC1(C)CC(O)C34OC(OC)(CCC3(C)C1C2)OC4(C)CO (centres undefined) | inactive | inactive | inactive |  |  | inactive |  |  |
| CCCCCOc1ccc(-c2cc(-c3ccc(C(=O)N[C@H]4C[C@@H](O)[C@@H](O)NC(=O)C5[C@@H](O)[C@@H](C)CN5C(=O)C([C@H](O)CC(N)=O)NC(=O)C([C@H](O)[C@@H](O)c5ccc(O)c(OS(=O)(=O)O)c5)NC(=O)C5C[C@@H](O)CN5C(=O)C([C@@H](C)O)NC4=O)cc3)no2)cc1 (stereo partly drawn) (X2-[Orn(4R-OH,5R-OH)][ξThr(3R)][ξPro(4R-OH)][ξhTyr(3S-OH,4S-OH,3'-OSO3H)][ξGln(3R-OH)][X3]; lactam 1-C) | inactive | inactive and 2 µM (active) | inactive |  |  | inactive |  |  |
| CC[C@@H]1[C@H]2CCCCN3C(=O)C[C@H]([C@@H]4[C@H]1OC(=O)[C@H]4C)[C@@H]23 | inactive | inactive | inactive |  |  | inactive |  |  |
| C=C1Cc2c(Cl)cc3[nH]c4c5c3c2[C@@]2(O)[C@@H]1C[C@@H]2C(C)(C)O[C@H]5C1CC[C@@]2(O)[C@@]35O[C@@H]3[C@H]3OC(C)(C)[C@H]3O[C@H]5CC[C@]2(C)[C@@]41C (some centres undefined) | inactive | inactive | inactive |  |  | inactive |  |  |
| C[C@H]1[C@H](C)CC[C@]2(C(=O)OC3OC(CO)C(O)C(O)C3O)CC[C@]3(C(=O)O)C(=CCC4[C@@]5(C)CC[C@H](O[C@@H]6O[C@@H](C)[C@H](OC7OC(CO)C(O)C(O)C7O)[C@@H](O)[C@H]6O)C(C)(C)C5CC[C@]43C)[C@H]12 (some centres undefined) | inactive | inactive |  |  |  |  | -5.72% [at 11.6 µM] (inactive) | 1.44% [at 11.6 µM] (inactive) |
| C=C(C(=O)OC)[C@]12O[C@@](C)(CC[C@@]3(O)/C(=C\C)C(=O)O[C@]3(C)C[C@@H]1OC(=O)C(CO)CN1CCCC1C(=O)O)CC2=O (some centres undefined) | inactive | inactive | inactive |  | inactive | inactive |  |  |
| O=C(CC1CC(c2ccc(F)cc2F)=NO1)N1CCOCC1 (centres undefined) | inactive | inactive | 2.13 µM (active) |  |  | inactive |  |  |
